Assay results taken from PubChem BioAssay.
Activity calls are given as the source filed them.

Assays:
[1] = small molecules captured by biotinylated probe aFSTL3 – biochemical, small-molecule microarray, fluorescence 635/667, stem cell growth factor project, primary screen (AID 1064); conditions: higher = more signal;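 note: measures binding of the biotinylated anti-FSTL3 antibody to printed compounds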
[2] = binders from COS7 lysate, DM2A8 probe, primary screen, torsin A project, cell lysate, small-molecule microarray, fluorescence 635/667 (AID 1065); conditions: higher = more signal, COS7 lysate expressing mutant human TOR1A
[3] = small molecules captured by biotinylated probe aFGF2 – biochemical, small-molecule microarray, fluorescence 635/667, stem cell growth factor project, primary screen (AID 1067); conditions: higher = more signal;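 note: measures binding of biotinylated aFGF2 protein to printed compounds on slides; z-score merges feature fluorescence and signal-to-noise across triplicate slides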
[4] = small molecules captured by biotinylated probe aFGF10 – biochemical, small-molecule microarray, fluorescence 635/667, stem cell growth factor project, primary screen (AID 1071); conditions: higher = more signal;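 note: score merges 667 nm spot intensity and signal to noise from triplicate slides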
[5] = molecular target: Neurogenic locus notch homolog protein 2 (Homo sapiens) (UniProt Q04721); assay: small molecules binding Notch2 protein – biochemical, small-molecule microarray, 635 nm fluorescence, stem cell growth factors, primary screen (AID 1073); conditions: higher = more signal
[6] = molecular target: Pro-neuregulin-1, membrane-bound isoform (Homo sapiens) (UniProt Q02297); assay: small molecules binding neuregulin-1 protein – biochemical, small-molecule microarray, fluorescence 635/667, psychiatric disease protein project, primary screen (AID 1075); conditions: NRG1 binding, 635 nm fluorescence, higher = more signal;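 note: score combines 667 nm spot fluorescence with signal to noise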
Pro-neuregulin-1, membrane-bound isoform (Homo sapiens), sequence (Q02297 whole entry, looked up, the tested form may be a part, canonical isoform): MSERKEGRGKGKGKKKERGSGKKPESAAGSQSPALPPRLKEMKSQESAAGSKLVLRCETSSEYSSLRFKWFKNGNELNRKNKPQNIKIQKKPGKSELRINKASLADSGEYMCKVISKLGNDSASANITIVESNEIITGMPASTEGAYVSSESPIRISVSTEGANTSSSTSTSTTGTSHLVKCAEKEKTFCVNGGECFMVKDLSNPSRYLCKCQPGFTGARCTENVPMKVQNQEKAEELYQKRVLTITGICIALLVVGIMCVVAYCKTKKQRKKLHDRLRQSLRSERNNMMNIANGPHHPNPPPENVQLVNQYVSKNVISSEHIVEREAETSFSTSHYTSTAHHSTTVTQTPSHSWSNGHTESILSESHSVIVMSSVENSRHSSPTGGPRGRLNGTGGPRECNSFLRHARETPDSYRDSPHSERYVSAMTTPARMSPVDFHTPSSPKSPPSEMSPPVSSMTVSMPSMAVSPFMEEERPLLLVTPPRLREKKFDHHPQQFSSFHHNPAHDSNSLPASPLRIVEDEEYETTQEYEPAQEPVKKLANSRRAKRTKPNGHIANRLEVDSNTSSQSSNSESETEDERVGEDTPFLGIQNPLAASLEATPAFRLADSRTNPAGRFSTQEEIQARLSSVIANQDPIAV

[7] = system: Neuregulin-1 EGF-like domain; assay: small molecules binding NRG1 EGF domain – biochemical, small-molecule microarray, 635 nm fluorescence, primary screen (AID 1081); conditions: higher = more signal;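 note: binding of the protein to compounds printed on small-molecule microarray slides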
[8] = FRG1 expression reporter modulators in myotubes – cell-based, C2C12 myotubes, firefly/Renilla luciferase, luminescence, FRG1 inhibition for FSHD, primary screen (AID 1084); conditions: FRG1 promoter luciferase, higher = more signal, called active from +8 up or from −8 down
[9] = small molecules captured by biotinylated probe aFST – biochemical, small-molecule microarray, fluorescence 635/667, stem cell growth factor project, primary screen (AID 1086); conditions: higher = more signal;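 note: score merges 667 nm fluorescence with signal-to-noise of each printed compound spot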
[10] = binders of probe aHhip on microarray, primary screen, stem cell growth factor project, biochemical, small-molecule microarray, fluorescence 635/667 (AID 1087); conditions: higher = more signal;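 note: score merges spot fluorescence at 667nm with spot signal to noise ratio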
[11] = system: PRMT1 (protein arginine N-methyltransferase 1); assay: small molecules binding arginine methyltransferase PRMT1 – biochemical, small-molecule microarray, 635 nm fluorescence, primary screen (AID 1088); conditions: higher = more signal;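 note: binding of Prmt1 protein to compounds spotted on small-molecule microarray slides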
[12] = growth effects on S. cerevisiae YJM789 – YJM789 clinical isolate, OD600, 24 h, basal, primary screen (AID 1089); conditions: higher = more signal, called active from +8 up or from −8 down;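 note: growth of clinical yeast isolate S. cerevisiae YJM 789 seeded 1000 cells per well; test concentration not given here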
[13] = S. pombe growth modifiers, basal conditions – strain 972, OD600, 24 h, no modulator, primary screen (AID 1090);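 note: basal condition with compound alone and no growth modifier present; test concentration not given here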; conditions: S. pombe 972 growth, higher = more signal, called active from +8 up or from −8 down
[14] = budding yeast growth modifiers under rapamycin – strain BY4716, OD600, 96 h, primary screen (AID 1091); note: test concentration not given here; conditions: S. cerevisiae BY4716 + rapamycin, higher = more signal, called active from +8 up or from −8 down
[15] = molecular target: Torsin-1A-interacting protein 2 (Homo sapiens) (UniProt Q8NFQ8); assay: small molecules binding lysate-expressed LULL1 – cell lysate, human LULL1 lysate, 635/667 nm fluorescence, primary screen (AID 1092); conditions: small-molecule microarray, hLULL1 lysate binding, 635 nm fluorescence; higher = more signal;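 note: probe is lysate of COS7 cells overexpressing human LULL1; score merges per-feature 667 nm fluorescence with signal-to-noise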
Torsin-1A-interacting protein 2 (Homo sapiens), sequence (Q8NFQ8 whole entry, looked up): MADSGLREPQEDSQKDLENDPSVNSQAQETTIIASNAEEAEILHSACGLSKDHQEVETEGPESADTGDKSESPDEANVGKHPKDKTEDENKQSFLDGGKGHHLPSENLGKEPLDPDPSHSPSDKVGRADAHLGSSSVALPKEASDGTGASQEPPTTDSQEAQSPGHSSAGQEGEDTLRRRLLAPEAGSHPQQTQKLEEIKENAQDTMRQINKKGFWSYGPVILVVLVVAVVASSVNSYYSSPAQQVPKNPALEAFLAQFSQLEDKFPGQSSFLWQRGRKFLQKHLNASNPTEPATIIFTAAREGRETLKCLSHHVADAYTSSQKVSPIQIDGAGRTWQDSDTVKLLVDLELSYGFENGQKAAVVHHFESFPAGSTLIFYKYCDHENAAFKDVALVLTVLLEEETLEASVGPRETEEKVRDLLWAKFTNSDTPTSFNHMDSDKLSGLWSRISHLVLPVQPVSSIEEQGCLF

[16] = optical density change of DRC41 E. coli – strain DRC41, OD650, 24 h, E. coli filamentation project, primary screen (AID 1093);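 note: MC1000 strain lacking acrAB efflux and sulA so SOS filamentation is blocked; test concentration not given here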; conditions: E. coli DRC41 growth, higher = more signal, called active from +8 up or from −8 down
[17] = probe aLefty2 binding to arrayed compounds – biochemical, biotinylated probe, 635/667 nm fluorescence, primary screen (AID 1094); conditions: small-molecule microarray, higher = more signal;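 note: score merges spot fluorescence near 667 nm with spot signal-to-noise ratio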
[18] = system: Noggin (protein binding on small-molecule microarray); assay: small molecules binding Noggin protein – biochemical, 635/667 nm fluorescence, primary screen (AID 1095); conditions: 635 nm fluorescence, higher = more signal;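 note: score merges 667 nm feature fluorescence with signal to noise over triplicate slides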
[19] = molecular target: Neurogenic locus notch homolog protein 3 (Homo sapiens) (UniProt Q9UM47); assay: small molecules binding NOTCH3 protein – biochemical, 635/667 nm fluorescence, primary screen (AID 1096); conditions: small-molecule microarray, 635 nm fluorescence, higher = more signal
Neurogenic locus notch homolog protein 3 (Homo sapiens), sequence (Q9UM47 whole entry, looked up): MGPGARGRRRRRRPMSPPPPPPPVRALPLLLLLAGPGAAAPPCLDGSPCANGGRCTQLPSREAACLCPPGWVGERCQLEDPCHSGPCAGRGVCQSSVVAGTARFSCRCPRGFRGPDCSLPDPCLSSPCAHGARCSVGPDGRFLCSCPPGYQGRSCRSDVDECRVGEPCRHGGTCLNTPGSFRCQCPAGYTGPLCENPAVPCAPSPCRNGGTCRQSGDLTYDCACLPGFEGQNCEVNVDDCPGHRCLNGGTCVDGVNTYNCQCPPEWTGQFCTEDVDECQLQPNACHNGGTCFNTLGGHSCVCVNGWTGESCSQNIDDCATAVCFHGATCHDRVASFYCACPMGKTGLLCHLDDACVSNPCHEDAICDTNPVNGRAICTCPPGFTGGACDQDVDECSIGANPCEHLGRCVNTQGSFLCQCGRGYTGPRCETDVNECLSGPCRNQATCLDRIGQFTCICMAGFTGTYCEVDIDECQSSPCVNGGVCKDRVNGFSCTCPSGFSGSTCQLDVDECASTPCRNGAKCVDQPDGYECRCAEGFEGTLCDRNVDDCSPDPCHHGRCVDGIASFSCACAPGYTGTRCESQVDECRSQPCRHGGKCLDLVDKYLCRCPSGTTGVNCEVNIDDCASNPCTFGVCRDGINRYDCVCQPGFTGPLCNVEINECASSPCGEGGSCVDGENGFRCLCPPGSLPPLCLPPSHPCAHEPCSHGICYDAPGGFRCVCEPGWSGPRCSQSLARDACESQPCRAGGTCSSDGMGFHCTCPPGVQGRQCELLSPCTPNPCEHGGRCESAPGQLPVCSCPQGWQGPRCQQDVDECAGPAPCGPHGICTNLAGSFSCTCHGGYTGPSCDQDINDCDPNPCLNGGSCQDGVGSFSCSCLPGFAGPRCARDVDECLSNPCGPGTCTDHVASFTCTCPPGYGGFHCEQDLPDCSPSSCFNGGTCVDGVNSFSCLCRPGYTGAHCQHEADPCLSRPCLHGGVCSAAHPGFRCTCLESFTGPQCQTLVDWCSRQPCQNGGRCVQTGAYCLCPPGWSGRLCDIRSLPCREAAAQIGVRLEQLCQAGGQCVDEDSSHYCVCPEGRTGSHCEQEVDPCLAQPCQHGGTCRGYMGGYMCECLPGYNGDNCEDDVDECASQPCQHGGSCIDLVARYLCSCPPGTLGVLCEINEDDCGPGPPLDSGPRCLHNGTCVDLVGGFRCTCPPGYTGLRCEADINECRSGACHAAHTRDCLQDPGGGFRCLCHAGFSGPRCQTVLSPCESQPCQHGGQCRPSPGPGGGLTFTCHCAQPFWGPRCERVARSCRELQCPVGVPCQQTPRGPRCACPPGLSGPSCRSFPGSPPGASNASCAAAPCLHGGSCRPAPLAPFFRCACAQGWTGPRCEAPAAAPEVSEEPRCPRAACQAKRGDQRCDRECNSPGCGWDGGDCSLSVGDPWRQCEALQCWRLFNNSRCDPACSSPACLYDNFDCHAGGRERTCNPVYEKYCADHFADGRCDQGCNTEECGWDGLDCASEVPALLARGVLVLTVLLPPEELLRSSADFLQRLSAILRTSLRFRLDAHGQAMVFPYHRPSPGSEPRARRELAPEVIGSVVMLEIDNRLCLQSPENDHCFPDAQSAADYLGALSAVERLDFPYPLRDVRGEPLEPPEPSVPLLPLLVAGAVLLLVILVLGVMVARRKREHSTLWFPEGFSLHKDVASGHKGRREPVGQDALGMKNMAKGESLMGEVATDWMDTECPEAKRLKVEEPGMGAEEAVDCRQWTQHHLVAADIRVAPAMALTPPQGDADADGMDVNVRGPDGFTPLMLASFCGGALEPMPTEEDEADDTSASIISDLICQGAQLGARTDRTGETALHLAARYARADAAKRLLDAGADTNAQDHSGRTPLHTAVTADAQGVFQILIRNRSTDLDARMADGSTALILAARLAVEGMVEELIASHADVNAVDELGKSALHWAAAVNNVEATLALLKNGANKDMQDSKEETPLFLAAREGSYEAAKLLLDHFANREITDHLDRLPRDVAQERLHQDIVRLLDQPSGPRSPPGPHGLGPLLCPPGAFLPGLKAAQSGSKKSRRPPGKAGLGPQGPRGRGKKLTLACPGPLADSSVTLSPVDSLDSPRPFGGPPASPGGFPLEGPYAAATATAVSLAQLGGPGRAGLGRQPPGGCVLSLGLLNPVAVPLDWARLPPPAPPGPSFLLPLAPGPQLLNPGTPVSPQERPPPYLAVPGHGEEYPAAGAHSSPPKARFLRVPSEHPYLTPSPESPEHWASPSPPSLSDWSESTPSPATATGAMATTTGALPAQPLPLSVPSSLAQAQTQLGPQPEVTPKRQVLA

[20] = probe aEGFR binding to arrayed compounds – biochemical, biotinylated probe, 635/667 nm fluorescence, primary screen (AID 1097); conditions: small-molecule microarray, higher = more signal;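 note: probe is a biotinylated anti-EGFR antibody binding compounds printed on slides; score combines fluorescence near 667 nm and signal to noise of each spot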

C=CCC(OC(C)=O)[C@@H]1[C@@H](N(Cc2cc3ccccc3o2)C(=O)Cc2ccc(F)cc2)c2cc(OCCCO)ccc2N1C(=O)c1ccc2ccccc2n1 (stereo not given in full)
composite z-score [1]: -0.0583
composite z-score [2]: 0.337
composite z-score [3]: -0.0695
composite z-score [4]: 0.0991
composite z-score [5]: -0.0518
composite z-score [6]: -0.137
composite z-score [7]: -0.275
z-score [8]: -0.591 (inactive)
composite z-score [9]: 0.0407
composite z-score [10]: 0.0881
composite z-score [11]: -0.22
z-score [12]: -0.271 (inactive)
z-score [13]: -0.448 (inactive)
z-score [14]: -0.258 (inactive)
composite z-score [15]: -0.136
z-score [16]: -0.494 (inactive)
composite z-score [17]: 0.055
composite z-score [18]: -0.145
composite z-score [19]: -0.814
composite z-score [20]: -0.0573

CC=CC(O)C1C=CC2C(=O)N(c3ccccc3)C(=O)C2N1Nc1ccccc1 (stereo not given)
composite z-score [1]: 0.393
composite z-score [2]: 0.274
composite z-score [3]: -0.0114
composite z-score [4]: 1.02
composite z-score [5]: 1.68
composite z-score [6]: 1.91
composite z-score [7]: 1.29
z-score [8]: 0.568 (inactive)
composite z-score [9]: 1.14
composite z-score [10]: -0.0852
composite z-score [11]: 1.55
z-score [12]: 0.0831 (inactive)
z-score [13]: -0.32 (inactive)
z-score [14]: -0.474 (inactive)
composite z-score [15]: 3.33
z-score [16]: 0.143 (inactive)
composite z-score [17]: 0.209
composite z-score [18]: 0.0919
composite z-score [19]: 1.09
composite z-score [20]: 0.113

C=CCOC(=O)[C@H]1[C@@H]2C(=O)O[C@@H](c3ccccc3)[C@@H](c3ccccc3)N2[C@@H](c2ccc(OCCOC(=O)[C@H]3C[C@H]4C(=O)N[C@@H](Cc5ccccc5)C(=O)N4[C@H]3c3ccc(O)cc3)cc2)[C@]12C(=O)Nc1ccc(I)cc12
composite z-score [1]: 0.558
composite z-score [2]: 0.412
composite z-score [3]: -0.0093
composite z-score [4]: 0.979
composite z-score [5]: 0.779
composite z-score [6]: 0.932
composite z-score [7]: 1.21
z-score [8]: 0.808 (inactive)
composite z-score [9]: 2.17
composite z-score [10]: -0.582
composite z-score [11]: 1.55
z-score [12]: 0.827 (inactive)
z-score [13]: 1.36 (inactive)
z-score [14]: 3.95 (inactive)
composite z-score [15]: 2.39
z-score [16]: -0.305 (inactive)
composite z-score [17]: -0.0267
composite z-score [18]: 1.69
composite z-score [19]: 1.05
composite z-score [20]: -0.118

COC1(C)CN(Cc2ccccc2Br)[C@H](/C=C/c2ccccc2)[C@H](Cc2ccccc2)O1 (stereo not given in full)
composite z-score [1]: -0.366
composite z-score [2]: 0.115
composite z-score [3]: -0.194
composite z-score [4]: -0.0452
composite z-score [5]: -0.669
composite z-score [6]: -0.435
composite z-score [7]: -0.426
z-score [8]: -0.916 (inactive)
composite z-score [9]: -0.317
composite z-score [10]: 0.0373
composite z-score [11]: -0.355
z-score [12]: -0.0969 (inactive)
z-score [13]: 0.239 (inactive)
z-score [14]: 0.243 (inactive)
composite z-score [15]: -0.92
z-score [16]: 1.07 (inactive)
composite z-score [17]: -0.231
composite z-score [18]: -0.391
composite z-score [19]: -0.789
composite z-score [20]: -0.159

O=C1O[C@H](c2ccccc2)[C@H](c2ccccc2)N2[C@H]1[C@@H](C(=O)O)[C@]1(C(=O)Nc3ccccc31)[C@H]2c1ccc(O)cc1
composite z-score [1]: 1.17
composite z-score [2]: -0.122
composite z-score [3]: -0.113
composite z-score [4]: 0.338
composite z-score [5]: -0.844
composite z-score [6]: 1.85
composite z-score [7]: 0.771
z-score [8]: 1.28 (inactive)
composite z-score [9]: -0.388
composite z-score [10]: -0.24
composite z-score [11]: 0.548
z-score [12]: 1.34 (inactive)
z-score [13]: 0.278 (inactive)
z-score [14]: 0.3 (inactive)
composite z-score [15]: 1.87
z-score [16]: -0.423 (inactive)
composite z-score [17]: -0.166
composite z-score [18]: -0.317
composite z-score [19]: -0.188
composite z-score [20]: -0.257

CN(C)CCCCNC(=O)[C@H]1C[C@H]2C(=O)N[C@@H](CCCCN(C)C)C(=O)N2[C@H]1c1cccc(OCCO)c1
composite z-score [1]: -0.852
composite z-score [2]: 1.25
composite z-score [3]: 0.0025
composite z-score [4]: 1.02
composite z-score [5]: 0.591
composite z-score [6]: 0.839
composite z-score [7]: 1.32
z-score [8]: -0.275 (inactive)
composite z-score [9]: 0.402
composite z-score [10]: -0.381
composite z-score [11]: 1.53
z-score [12]: 0.328 (inactive)
z-score [13]: 1.22 (inactive)
z-score [14]: -0.378 (inactive)
composite z-score [15]: 2.74
z-score [16]: -0.0359 (inactive)
composite z-score [17]: -0.0474
composite z-score [18]: 1.38
composite z-score [19]: 0.993
composite z-score [20]: -0.219

COC(=O)[C@@]1(Cc2ccc(OC)cc2)[C@H]2c3cc(C(=O)N(C)C)n(CCc4c[nH]c5ccc(O)cc45)c3C[C@H]2CN1C(=O)c1ccccc1
composite z-score [1]: 1.27
composite z-score [2]: -0.0234
composite z-score [3]: 0.147
composite z-score [4]: 1.04
composite z-score [5]: 1.69
composite z-score [6]: 1.91
composite z-score [7]: 1.25
z-score [8]: 1.5 (inactive)
composite z-score [9]: 1.7
composite z-score [10]: 0.177
composite z-score [11]: 0.56
z-score [12]: 1.94 (inactive)
z-score [13]: 0.466 (inactive)
z-score [14]: 3.51 (inactive)
composite z-score [15]: 3.36
z-score [16]: -0.765 (inactive)
composite z-score [17]: 0.41
composite z-score [18]: -0.0794
composite z-score [19]: 1.02
composite z-score [20]: 0.102

CC(C)(C)OC(=O)CC[C@]1(C(=O)N2CCOCC2)N=C(c2ccc(OCCCO)cc2)O[C@H]1c1ccccc1
composite z-score [1]: -0.209
composite z-score [2]: 0.177
composite z-score [3]: -0.0601
composite z-score [4]: 0.724
composite z-score [5]: 0.819
composite z-score [6]: 0.526
composite z-score [7]: 0.548
z-score [8]: -2.64 (inactive)
composite z-score [9]: 0.534
composite z-score [10]: 0.0695
composite z-score [11]: 0.587
z-score [12]: 0.0164 (inactive)
z-score [13]: -0.988 (inactive)
z-score [14]: -0.439 (inactive)
composite z-score [15]: 2.52
z-score [16]: 0.961 (inactive)
composite z-score [17]: 0.0038
composite z-score [18]: 1.26
composite z-score [19]: 0.348
composite z-score [20]: -0.0656

CCOC(=O)C1=CC[C@@H](c2ccccc2C(F)(F)F)N(S(=O)(=O)c2ccc(C)cc2)C1
composite z-score [1]: 0.811
composite z-score [2]: 1.54
composite z-score [3]: 0.313
composite z-score [4]: 1.1
composite z-score [5]: 1.67
composite z-score [6]: 1.79
composite z-score [7]: 1.28
z-score [8]: -3.59 (inactive)
composite z-score [9]: 0.997
composite z-score [10]: -0.0439
composite z-score [11]: 1.5
z-score [12]: -2.43 (inactive)
z-score [13]: -0.598 (inactive)
z-score [14]: 0.105 (inactive)
composite z-score [15]: 2.63
z-score [16]: -0.607 (inactive)
composite z-score [17]: 0.495
composite z-score [18]: 0.03
composite z-score [19]: 1.04
composite z-score [20]: 0.678

CO[C@H]1O[C@H](CO)[C@@H](OC(=O)c2ccc(Br)cc2)[C@@H]2OC(=O)[C@@H](Cc3ccc4ccccc4c3)C/C=C/C[C@H](Cc3ccc4ccccc4c3)C(=O)O[C@@H]12
composite z-score [1]: -0.248
composite z-score [2]: -0.08
composite z-score [3]: 0.0289
composite z-score [4]: 0.622
composite z-score [5]: 0.714
composite z-score [6]: 1.74
composite z-score [7]: 1.2
z-score [8]: -1.14 (inactive)
composite z-score [9]: 0.349
composite z-score [10]: 1.2
composite z-score [11]: 1.45
z-score [12]: -2.76 (inactive)
z-score [13]: -2.35 (inactive)
z-score [14]: -0.842 (inactive)
composite z-score [15]: 2.82
z-score [16]: 0.0001 (inactive)
composite z-score [17]: -0.0375
composite z-score [18]: 0.0104
composite z-score [19]: 0.478
composite z-score [20]: -0.112
